Data: PubChem BioAssay (NCI)
“And” between values parts separate entries of the source, which are not always exact repeats. Equal entries are not always repeated. This is part of a sample that, as a whole, favours compounds with a hit. Of some 79,000 tested, about 15% had one in any assay. Values without a mark were called inactive. The source made the active and inactive calls. Rule as the data show it: active = growth inhibition above about 70%; inactive = the rest.

Legend:
[1] = NCI Yeast Anticancer Drug Screen. Data for the rad50 strain (AID 155);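 also: 0% = growth of vehicle-only cultures of the same strain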; conditions: S. cerevisiae rad50 strain growth inhibition, stronger effect = higher value; at 50.0 µM unless noted
Outline: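 Growth of the mutant yeast was measured after compound exposure and referenced to vehicle-treated cultures.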

[2] = NCI Yeast Anticancer Drug Screen. Data for the mec2-1 strain (AID 157); conditions: S. cerevisiae mec2-1 strain, stronger effect = higher value; at 50.0 µM unless noted
Outline: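 Mutant yeast (mec2-1) grown with compound; growth inhibition relative to vehicle control reported.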

[3] = NCI Yeast Anticancer Drug Screen. Data for the sgs1 mgt1 strain (AID 161);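 also: 0% = growth of cultures given vehicle only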; conditions: S. cerevisiae sgs1 mgt1 strain, stronger effect = higher value; at 50.0 µM unless noted
Outline: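 Compounds are added to genetically altered yeast, and growth is compared with cultures given vehicle alone to give percent inhibition.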

[4] = NCI Yeast Anticancer Drug Screen. Data for the cln2 rad14 strain (AID 165);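 also: 0% = growth equal to vehicle treated cultures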; conditions: S. cerevisiae cln2 rad14 strain, stronger effect = higher value; at 50.0 µM unless noted
Outline: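 Readout is yeast growth inhibition versus vehicle-treated controls, using a strain with cln2 and rad14 alterations exposed to compound.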

[5] = NCI Yeast Anticancer Drug Screen. Data for the bub3 strain (AID 167); conditions: S. cerevisiae bub3 mutant strain, stronger effect = higher value; at 50.0 µM unless noted
Outline: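 Whole-cell yeast assay. The mutant strain was incubated with compounds, and growth inhibition was determined by comparison with vehicle-treated cells.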

[6] = NCI Yeast Anticancer Drug Screen. Data for the mlh1 rad18 strain (AID 175); conditions: S. cerevisiae mlh1 rad18 strain growth inhibition, stronger effect = higher value; at 50.0 µM unless noted
Outline: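 Genetically defined yeast (DNA repair-deficient) exposed to compounds; growth inhibition determined relative to vehicle.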

CCC(C)(CC=C(C)C)c1ccncc1 (centres undefined)
growth inhibition [1]: -6.7% | growth inhibition [2]: 1.95% | growth inhibition [3]: 3.1% | growth inhibition [4]: -16.8% | growth inhibition [5]: 9.6% | growth inhibition [6]: -9.6%

O=C(O)C(Cc1cccs1)C(=O)O
growth inhibition [1]: -12.8% | growth inhibition [2]: 0.6% | growth inhibition [3]: -15.2% | growth inhibition [4]: 41.5% | growth inhibition [5]: -18.6% | growth inhibition [6]: -4.25%

O=C1OCCOCCOCCOCCOC(=O)c2cccc1n2
growth inhibition [1]: -10.2% | growth inhibition [2]: 6.65% | growth inhibition [3]: 12.6% | growth inhibition [4]: 17.1% | growth inhibition [5]: 5.2% | growth inhibition [6]: 7.2%

N#Cc1cc2c(N)ncnc2nc1N1CCCC1
growth inhibition [1]: -43.7% | growth inhibition [2]: -61.8% | growth inhibition [3]: -13.3% | growth inhibition [4]: -2.25% | growth inhibition [5]: 5.35% | growth inhibition [6]: -26.2%

CCCCCCC1(C)NC(=O)NC1=O (centres undefined)
growth inhibition [1]: -20.2% | growth inhibition [2]: -11.8% | growth inhibition [3]: -2.15% | growth inhibition [4]: -77.1% | growth inhibition [5]: 6.3% | growth inhibition [6]: -8.3%

CC(C)NC(=O)c1ccc(Cl)cc1Cl
growth inhibition [1]: 26.9% | growth inhibition [2]: 27.9% | growth inhibition [3]: 15.6% | growth inhibition [4]: 10.9% | growth inhibition [5]: 3.7% | growth inhibition [6]: 12%

Oc1ccc(C(Cc2ccccc2)NCc2ccccc2)cc1 (centres undefined)
growth inhibition [1]: -8.15% | growth inhibition [2]: 14.6% | growth inhibition [3]: 15.7% | growth inhibition [4]: -12.6% | growth inhibition [5]: 5.25% | growth inhibition [6]: 17.9%

CCC(CC)C(=O)OC1CCCCC1
growth inhibition [1]: 9.9% | growth inhibition [2]: 5.25% | growth inhibition [3]: 13.8% | growth inhibition [4]: -7.8% | growth inhibition [5]: 4.8% | growth inhibition [6]: 5.35%

CCC(/C=C/c1ccc(C)cc1)=N\NC(=O)c1ccccc1
growth inhibition [1]: -0.25% | growth inhibition [2]: -2.3% | growth inhibition [3]: -1.1% | growth inhibition [4]: 19.2% | growth inhibition [5]: 3.35% | growth inhibition [6]: 3.05%

COc1ccc(C2c3cc4c(cc3C(O)C3CCC(=O)N23)OCO4)cc1 (centres undefined)
growth inhibition [1]: -31.6% | growth inhibition [2]: 3.3% | growth inhibition [3]: -17.2% | growth inhibition [4]: -1.25% | growth inhibition [5]: -7.4% | growth inhibition [6]: -15.1%

CCOC(=O)c1[nH]c(=O)[nH]c(=O)c1[N+](=O)[O-]
growth inhibition [1]: 0.4% | growth inhibition [2]: -3.75% | growth inhibition [3]: 7.15% | growth inhibition [4]: 3.4% | growth inhibition [5]: -11.9% | growth inhibition [6]: -2.3%

CCCCC(C#N)C(=O)NC(N)=O (centres undefined)
growth inhibition [1]: -7% | growth inhibition [2]: 3.2% | growth inhibition [3]: -8.05% | growth inhibition [4]: 0.4% | growth inhibition [5]: 4.85% | growth inhibition [6]: -7.25%

O=c1c2cc(O)ccc2n2nnc3ccc(NCCNCCO)c1c32
growth inhibition [1]: -18.4% and -10.8% | growth inhibition [2]: -16.3% and -12.1% | growth inhibition [3]: -35.1% and -8.7% | growth inhibition [4]: 18.1% and 16.9% | growth inhibition [5]: 8.3% and 1% | growth inhibition [6]: -4.7% and 3.1%

CCC(C)(C)NC(N)=O
growth inhibition [1]: 13.1% | growth inhibition [2]: 22.6% | growth inhibition [3]: 8.55% | growth inhibition [4]: -34.2% | growth inhibition [5]: 8.55% | growth inhibition [6]: 23.7%

CC(C)c1ccc(C2NC(c3ccccc3)c3c(ccc4ccccc34)O2)cc1 (centres undefined)
growth inhibition [1]: 36.9% | growth inhibition [2]: -4.85% | growth inhibition [3]: 6.1% | growth inhibition [4]: 0.5% | growth inhibition [5]: -1.6% | growth inhibition [6]: -1.65%

C/C(=N/NC(N)=S)c1ccc([N+](=O)[O-])cc1
growth inhibition [1]: 75.7% (active) | growth inhibition [2]: -8.8% | growth inhibition [3]: -8.6% | growth inhibition [4]: -64.7% | growth inhibition [5]: -12.4% | growth inhibition [6]: -2.3%

Cc1ccc2sccc(=O)c2c1
growth inhibition [1]: 1.05% | growth inhibition [2]: -2.1% | growth inhibition [3]: -8.95% | growth inhibition [4]: -12.8% | growth inhibition [5]: -5.95% | growth inhibition [6]: 7.6%

CCN(CC)CCN1CC(=O)N2CCCCN2C(=O)C1
growth inhibition [1]: 17.2% | growth inhibition [2]: 4.5% | growth inhibition [3]: 14.9% | growth inhibition [4]: 13.4% | growth inhibition [5]: 7.85% | growth inhibition [6]: 10.6%

CC(=O)[CH-]C(=O)c1ccccc1.CC(=O)[CH-]C(=O)c1ccccc1.CC1(C)OCC(C2OC3OC(C)(C)OC3C2[O-])O1.CC[O-].[Ti+4] (centres undefined)
growth inhibition [1]: 41.4% | growth inhibition [2]: 24.1% | growth inhibition [3]: 35.5% | growth inhibition [4]: 23% | growth inhibition [5]: 31.2% | growth inhibition [6]: 33.4%

O=C(Cc1ccccc1)c1ccccc1C(=O)NCc1ccncc1
growth inhibition [1]: 1.7% | growth inhibition [2]: 2.05% | growth inhibition [3]: 2.25% | growth inhibition [4]: -20.5% | growth inhibition [5]: 9% | growth inhibition [6]: -0.6%

CNc1c(F)c(C#N)c(F)c(F)c1C#N
growth inhibition [1]: 9.35% | growth inhibition [2]: -6.95% | growth inhibition [3]: -16.6% | growth inhibition [4]: -8.95% | growth inhibition [5]: 0.55% | growth inhibition [6]: 1.75%

NC(=O)c1c([N+](=O)[O-])ncn1C1OC(CO)C(O)C1O (centres undefined)
growth inhibition [1]: 20.5% | growth inhibition [2]: -7.75% | growth inhibition [3]: -5.8% | growth inhibition [4]: -12.2% | growth inhibition [5]: 5.8% | growth inhibition [6]: 14.1%

CC(C)(CN1CCCCC1)C(=O)CC(SCCN)c1ccc(Cl)cc1 (centres undefined)
growth inhibition [1]: 27.8% | growth inhibition [2]: 0.65% | growth inhibition [3]: 47.3% | growth inhibition [4]: 31.2% | growth inhibition [5]: 46.9% | growth inhibition [6]: 23.8%

N#Cc1ccc(/C=C(/C(=O)c2ccccc2)c2ccccc2)cc1
growth inhibition [1]: 7.35% | growth inhibition [2]: -31.9% | growth inhibition [3]: 0.2% | growth inhibition [4]: 6.85% | growth inhibition [5]: -23.8% | growth inhibition [6]: -3.35%

CC(=O)Nc1ccc(-c2nnc(SCC(=O)Nc3cccc([N+](=O)[O-])c3)o2)cc1
growth inhibition [1]: -2% | growth inhibition [2]: 5.15% | growth inhibition [3]: 15.6% | growth inhibition [4]: -17.5% | growth inhibition [5]: -10.7% | growth inhibition [6]: 0.4%

C=CCC(C)(O)CCC(C)(O)CC=C (centres undefined)
growth inhibition [1]: -1.95% | growth inhibition [2]: -14.6% | growth inhibition [3]: -8.3% | growth inhibition [4]: 1.2% | growth inhibition [5]: 0.95% | growth inhibition [6]: 8.2%

COc1ccccc1N=Nc1c(O)n(-c2ccccc2)c(=S)n(-c2ccccc2)c1=O
growth inhibition [1]: 36.2% | growth inhibition [2]: -4.55% | growth inhibition [3]: 26.8% | growth inhibition [4]: -9.3% | growth inhibition [5]: -2.85% | growth inhibition [6]: 8.9%

Cn1c(=O)[nH]c(=O)c2nc(-c3ccccc3)cnc21
growth inhibition [1]: -11.9% | growth inhibition [2]: 12.3% | growth inhibition [3]: 2.55% | growth inhibition [4]: -13.6% | growth inhibition [5]: -2.7% | growth inhibition [6]: -0.65%

CC1OC(n2cnc3c(NC(=O)c4ccccc4)ncnc32)C(O)C2OC12 (centres undefined)
growth inhibition [1]: -1.15% | growth inhibition [2]: -3.05% | growth inhibition [3]: 8.75% | growth inhibition [4]: 13.4% | growth inhibition [5]: 2.95% | growth inhibition [6]: 14.8%

CN1C(=O)C(c2c[nH]c3ccccc23)N(C)C(=O)C1c1c[nH]c2ccccc12 (centres undefined)
growth inhibition [1]: -29.9% | growth inhibition [2]: -10.8% | growth inhibition [3]: -79.5% | growth inhibition [4]: -20.1% | growth inhibition [5]: -27.9% | growth inhibition [6]: -20%

Nc1nc(Cl)cc(NCCCCCCCCNc2cc(Cl)nc(N)n2)n1
growth inhibition [1]: -2.3% | growth inhibition [2]: -1.65% | growth inhibition [3]: -7.35% | growth inhibition [4]: -7.8% | growth inhibition [5]: -3.95% | growth inhibition [6]: -3.55%

Cc1ccc(C=NC23CC4CC(CC(C4)C2)C3)cc1
growth inhibition [1]: -3.3% | growth inhibition [2]: -28.6% | growth inhibition [3]: -24.2% | growth inhibition [4]: -24.9% | growth inhibition [5]: -35.9% | growth inhibition [6]: -20.4%

CC1C(C)(C)C23CC12C1(OCCO1)C3Br (centres undefined)
growth inhibition [1]: -11.4% | growth inhibition [2]: -4.4% | growth inhibition [3]: -6.6% | growth inhibition [4]: 14.6% | growth inhibition [5]: 10.8% | growth inhibition [6]: 25.4%

N.N.O=P([O-])([O-])C1(P(=O)([O-])[O-])CCCCCN1.[Pt+2]
growth inhibition [1]: 13.6% | growth inhibition [2]: 22.4% | growth inhibition [3]: -5.05% | growth inhibition [4]: 6.25% | growth inhibition [5]: 23.7% | growth inhibition [6]: 11.2%

Cc1cccc(C)c1I
growth inhibition [1]: -35% | growth inhibition [2]: -8.55% | growth inhibition [3]: -67.2% | growth inhibition [4]: -25.9% | growth inhibition [5]: -46.5% | growth inhibition [6]: -50.1%

CC1SCc2nc3ccccc3n21 (centres undefined)
growth inhibition [1]: 2.25% | growth inhibition [2]: -10.8% | growth inhibition [3]: 27.9% | growth inhibition [4]: 12.1% | growth inhibition [5]: 5.7% | growth inhibition [6]: -35.5%

CN(C)C(Cc1cnc[nH]1)C(=O)N1CCCC1C(N)=O (centres undefined)
growth inhibition [1]: -22.4% | growth inhibition [2]: -45.8% | growth inhibition [3]: -9.65% | growth inhibition [4]: -0.8% | growth inhibition [5]: -20.8% | growth inhibition [6]: 5.85%

Clc1ccc(N=Nc2nc3ccccc3nc2N=Nc2ccc(Cl)cc2Cl)c(Cl)c1
growth inhibition [1]: -32.5% | growth inhibition [2]: -4.6% | growth inhibition [3]: -13.2% | growth inhibition [4]: 3.25% | growth inhibition [5]: -5.75% | growth inhibition [6]: 0.55%

COC1/C=C/OC2(C)Oc3c(C)c(O)c4c(c3C2=O)C(=O)C([N+](=O)[O-])=C(NC(=O)C(C)=C/C=C\C(C)C(O)C(C)C(O)C(C)C(OC(C)=O)C1C)C4=O (centres undefined)
growth inhibition [1]: 21.7% | growth inhibition [2]: 10.4% | growth inhibition [3]: 29.4% | growth inhibition [4]: 19.6% | growth inhibition [5]: 24.4% | growth inhibition [6]: 29.6%
